Screening data: PubChem, National Center for Advancing Translational Sciences (NCATS)
KB-V1 cytotox – KB-V1 MDR subline cytotoxicity; 400,000 tested, 3.4% active; KB-V1 MDR cells viability, CellTiter-Glo, 72 h; Potency, µM (top dose mostly 46.1 µM), usual class: cytotoxic; AID 1347076; also: % is scaled to controls: 0 for no effect and ±100 for the full control effect; nearly all actives have a fitted effect of over 60% in size
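Compound-treated KB-V1 multidrug-resistant cells, 72 h, 37 degrees C; viability by CellTiter-Glo. Fitted qHTS curves give the values.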
SW480 rerep – DNA re-replication induction in SW480 cells | SW480 DNA re-replication, Hoechst DNA content imaging, 48 h | Potency, µM (series often up to 46.1 µM), for the others: top-dose re-replication activation, hits mostly activators | 340,000 tested, 1.8% active | AID 624297; also: % of control where 0% means no effect; nearly all actives have a fitted effect of over 55% in size
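Readout is total intensity of Hoechst-stained nuclei, excited at 405 nm and collected at 500-530 nm. Compound treatment lasted 48 hr at 37 C in 5% CO2 before staining.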
MCF10A rereplic – DNA re-replication induction in MCF 10a cells; MCF 10A DNA re-replication, Hoechst nuclear intensity, 48 h; 350,000 tested, 2.9% active; Potency, µM (doses to about 46.1 µM), for inactives: top-dose activity, positive = re-replication, usual class: activators; also: % of control where 0% means no effect; nearly all actives have a fitted effect of over 50% in size
KB-3-1 tox – KB-3-1 parental cell cytotoxicity | KB-3-1 viability, CellTiter-Glo ATP luminescence, 72 h | Potency, µM (titrated, usually from 46.1 µM), most hits filed as cytotoxic | 400,000 tested, 1.4% active | AID 1347075; also: % is scaled to controls: 0 for no effect and ±100 for the full control effect; nearly all actives have a fitted effect of over 60% in size
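Parental KB-3-1 adenocarcinoma cells in phenol-red-free DMEM with 10% FBS were pin-treated with compounds at several concentrations, incubated 72 h at 37 °C, and viability read by CellTiter-Glo luminescence; concentration-effect curves were fitted after normalization.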
ALOX12 inh – inhibitors of human 12S-lipoxygenase ALOX12. purified 12hLO, xylenol orange hydroperoxide absorbance. P18054. 580,000 tested, 1.1% active. Potency, µM (titrated, usually from 108 µM), without a hit: at the top dose activity change, negative = inhibition, usual class: inhibitors; also: % is scaled to controls: 0 for no effect and ±100 for the full control effect
Target sequence (P18054 whole entry, looked up): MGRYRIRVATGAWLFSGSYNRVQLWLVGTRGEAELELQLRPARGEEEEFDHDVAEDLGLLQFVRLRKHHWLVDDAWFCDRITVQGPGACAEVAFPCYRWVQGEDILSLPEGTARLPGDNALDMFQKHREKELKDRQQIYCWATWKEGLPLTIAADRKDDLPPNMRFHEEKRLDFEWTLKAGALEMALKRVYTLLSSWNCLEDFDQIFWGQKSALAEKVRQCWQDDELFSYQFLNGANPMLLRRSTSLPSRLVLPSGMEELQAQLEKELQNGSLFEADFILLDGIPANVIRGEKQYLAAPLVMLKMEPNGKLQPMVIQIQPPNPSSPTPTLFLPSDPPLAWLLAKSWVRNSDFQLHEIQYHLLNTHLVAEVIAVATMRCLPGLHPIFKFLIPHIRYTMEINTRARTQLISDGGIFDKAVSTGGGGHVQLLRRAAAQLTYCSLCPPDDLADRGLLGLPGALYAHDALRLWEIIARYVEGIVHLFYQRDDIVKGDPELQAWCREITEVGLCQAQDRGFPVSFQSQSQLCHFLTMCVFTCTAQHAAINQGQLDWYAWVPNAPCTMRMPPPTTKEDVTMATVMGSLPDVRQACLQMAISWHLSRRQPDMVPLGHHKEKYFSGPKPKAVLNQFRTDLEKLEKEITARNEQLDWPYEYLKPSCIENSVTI
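Purified human 12hLO (150 nM final) in 25 mM Hepes, 0.01% Triton X-100, pH 7.0 was preincubated 15 min at room temperature with compound. Then 40 uM arachidonic acid was added, 30 min. Hydroperoxide was read by Fe-XO absorbance ratio 573/405 nm.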
PINK1 expr mod – PINK1 expression modulation. PINK1 immunofluorescence, high-content cytometry, 24 h. 410,000 tested, 0.2% active. Potency, µM (highest dose often 76.6 µM), without a hit: at the top dose activation (PINK1 increase), most hits filed as activators; active = well fitted activation curve with a large enough effect; inconclusive = small, poorly fitted or top-dose-only effect; cell line not stated here; also: % of control where 0% means no effect; nearly all actives have a fitted effect of over 65% in size
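Stable cell line treated 24 h with compounds at 5 concentrations (CCCP controls), then fixed and immunostained for PINK1 plus nuclear and cell stains; PINK1 immunofluorescence quantified by laser-scanning microplate cytometry.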
Active calls of the source: *; i = inactive; u = inconclusive; x = no result given; ! = not active in a repeat; [ ] = remark or other dose. The list is not random: actives were taken first. Their share in the collection is about 5.8%. Unless noted, calls follow the shape of the dose curve; as a rule, active = well fitted curve in the direction sought with a large enough effect; inconclusive = small, poorly fitted or top-dose-only effect, or another doubt; inactive = no such curve, though single readings can be large; an effect the other way counts as inactive or inconclusive. Potency is read from the fitted curve at half-maximal effect.

SMILES | KB-V1 cytotox | SW480 rerep | MCF10A rereplic | KB-3-1 tox | ALOX12 inh | PINK1 expr mod
O=C(NC(=S)NC(CO)Cc1ccccc1)c1ccc(F)cc1 (centres undefined) | i | -5.1% | 18.8% | i | 39.8µM* | -0.8%
CCc1cccc2c1NC(=O)C21N2CCCC2C(C(=O)c2ccc3ccccc3c2)C12C(=O)Nc1ccccc12 (centres undefined) | u | u | 14.5% | 16.4µM* | -10.5% | 4.8%
CCOC(=O)c1c(NC(=O)CC2Nc3ccccc3NC2=O)sc(C)c1C (centres undefined) | i | u | u | i | 65.9% | 12.6µM*
CCOC(=O)N1CCN(Cc2nc3c(c(=O)[nH]c(=O)n3C)n2Cc2c(F)cccc2Cl)CC1 | x | x | x | x | 31.5% | x
O=C(c1ccc(F)cc1)C(CN1CCOCC1)c1ccccc1 (centres undefined) | u | u | 5.17µM* | u | -21.4% | -4.2%
Cc1ccc(NC(=S)N/N=C/c2c(C)[nH]c3ccccc23)cc1 | i | u | 18.4µM* | i | 31.6µM* | 14.2%
COc1ccc(Cl)cc1NS(=O)(=O)c1ccc(N2C(=O)C(C)CS2(=O)=O)cc1 (centres undefined) | x | x | x | x | -44.2% | x
Cc1oc(-c2ccccc2F)nc1CN1CCC(C(=O)NC2CCCc3ccccc32)CC1 (centres undefined) | 8.2µM* | 3.4% | 14.3% | i | 0.0% | -3.4%
COc1ccc(/C=N/NC(=O)c2cccc([N+](=O)[O-])c2)cc1OS(=O)(=O)c1ccc(C)cc1 | 20.6µM* | u | u | u | 0.3% | 3.0%
O=C(NC12CC3CC(CC(C3)C1)C2)c1ccc(Cl)c([N+](=O)[O-])c1 | x | x | x | x | -3.3% | x
Cn1cc(C(=O)N/N=C/c2cccs2)c2ccccc21 | i | 0.3% | -3.2% | i | 30.5% | -1.0%
Cc1ccc2c(C)c(CCC(=O)N3CCCCCC3)c(=O)oc2c1 | x | x | x | x | 41.1% | x
COC(=O)C1=C(CN2CCN(C)CC2)NC(=O)NC1c1cc(C)ccc1C (centres undefined) | i | 1.2% | 1.5% | i | u | 0.8%
COc1nc(N(c2ccccc2)c2ccccc2)nc(-n2ccnc2)n1 | u | -4.7% | 16.4µM* | i | -9.4% | -1.2%
CN1C[C@@H](NS(=O)(=O)c2ccccc2)C[C@H]1c1nc(-c2ccccn2)no1 | x | x | x | x | 27.3%[176 µM] | x
CCN(CC)c1ccc2cc(-c3nc(-c4ccccc4)no3)c(=O)oc2c1 | i | x | x | i | 1.5% | 1.1%
N#Cc1cc(Oc2cccc3cccnc23)c(-n2nnc3ccccc32)cc1C#N | u | u | 14.1µM* | u | u | -1.3%[38.3 µM]
CN1CCN(c2ccccc2NC(=O)c2ccc(-c3cccc([N+](=O)[O-])c3)o2)CC1 | i | u | u | i | -7.8% | 2.9%
O=C(CN1C(=O)c2cccc3cccc(c23)C1=O)NCCCO | i | -10.8% | -0.5% | i | -6.4% | 0.1%
O=c1[nH]c(-c2ccc(-c3cccc(Cl)c3)o2)nc2ccccc12 | i | 10.7% | 10.3µM* | i | u | 12.0%
C[C@H]1CN([C@@H](C)CO)C(=O)c2cc(NC(=O)Cc3ccccc3)ccc2O[C@H]1CN(C)Cc1ccccc1 | i | -3.0% | 8.6% | i | -14.8% | 1.3%
O=C(Nc1cccn(Cc2c(Cl)cccc2Cl)c1=O)C1CC1 | i | -140.1% | -10.0% | i | 3.9% | 3.7%
Cc1[nH]n(-c2ccc(Cl)cc2)c(=O)c1C(=O)c1ccccc1 | 13µM* | -19.9% | 4.61µM* | 13µM* | u | 4.4%
CCc1nnc(N/N=C/c2c(F)cccc2Cl)n1N | i | 16.3% | 15.0% | i | -19.4% | -0.3%
CCOC(=O)CSC1=NC(=O)CS1 | i | u | 20.6µM* | i | 0.0% | 3.1%
SMILES | KB-V1 cytotox | SW480 rerep | MCF10A rereplic | KB-3-1 tox | ALOX12 inh | PINK1 expr mod
CC1=C(C(=O)N(C)C)C(c2ccc(Cl)cc2)N2C(CC(=O)NCC3CCCO3)=CSC2=N1 (centres undefined) | x | x | x | x | 30.5% | x
Cc1cccc(-c2ocnc2C(=O)NCCc2ccccc2)c1 | x | x | x | x | 6.1% | x
CCn1c(N2CCN(S(=O)(=O)c3ccc(OC)cc3)CC2)nc2ccccc21 | 13µM* | 5.7% | -2.4% | i | 0.0% | -0.6%
COC(=O)c1cccc(NS(=O)(=O)c2ccc(OC)cc2)c1C | 9.2µM* | u | 5.8µM* | 8.2µM* | 0.7% | 20.9%
CCOC(=O)c1ccc(N2C(=O)c3n[nH]c(-c4cccs4)c3C2c2ccc(OC)cc2OC)cc1 (centres undefined) | 25.9µM* | x | x | u | -19.2% | 2.6%
CCc1cccc(NC(=O)CCC2CCCCC2)c1 | x | x | x | x | 5.1% | x
CC1(C)CC(N=c2cc(-c3ccccc3)oc3ccc(Cl)cc23)CC(C)(C)N1 | u | u | u | 20.6µM* | u | -2.1%
Cc1ccc(-c2nnn3c2nc(NC(C)C)c2ccccc23)cc1 | i | u | 16.4µM* | i | -14.7% | 10.4%
CCC(NC(=O)C1CCCO1)c1ccc(C)cc1 (centres undefined) | x | x | x | x | 10.1% | x
O=C(COc1ccccc1)N1CCOCC12CCN(Cc1ccccc1)CC2 | x | x | x | x | 48.4%[176 µM] | x
COc1ccc(NS(=O)(=O)c2ccc(N3CCCC3)c(NC(=S)Nc3cccc(C)c3C)c2)cc1 | u | 1.1% | -5.9% | i | 15.8µM* | -0.2%
C[n+]1ccccc1/C=N/O | i | -9.3% | 3.4% | i | u | 1.4%
Clc1cccc(Nc2c3c(nc4ncnn24)CCC3)c1 | u | -2.8% | 16.7% | i | 14.1% | -5.9%[38.3 µM]
COc1ccc(OCC(=O)Nc2ccc(OC)c(S(=O)(=O)N3CCCCC3)c2)cc1 | i | 16.4µM* | u | 20.6µM* | -0.8% | 9.6%
COc1cnc(-c2ccccn2)nc1Sc1cccc(Cl)c1 | u | 11.6µM* | 20.6µM* | i | -15.0% | -5.8%[38.3 µM]
Cc1nc(SCC(=O)Nc2ccccc2C(F)(F)F)c(C#N)c(C)c1CC(=O)c1ccc(Br)cc1 | x | x | x | x | -0.8% | x
COc1cc(C2c3sc(=O)[nH]c3SC3C(=O)N(c4ccc(Br)cc4)C(=O)C32)ccc1O (centres undefined) | u | -6.0% | -1.6% | i | 39.8µM* | 0.7%
CCCOc1ccc(C(=O)Nc2cc(S(=O)(=O)N3CCOCC3)ccc2N2CCOCC2)cc1 | i | -4.5% | u | u | 12.2% | 5.9%
COc1ccc(CNC(=O)c2ccc3noc(-c4ccccc4)c3c2)cc1OC | x | x | x | x | -10.7% | x
CCOc1ccc(Br)cc1C1C(C#N)=C(N)Oc2cc3c(cc21)OCO3 (centres undefined) | x | x | x | x | 7.08µM* | x
CSc1cccc(N2CC(C(=O)Nc3cccc(S(=O)(=O)N4CCCC4)c3)CC2=O)c1 (centres undefined) | i | 9.2% | 10.3% | i | 28.2µM* | -1.1%
